From PubChem BioAssay AID1540 (National Center for Advancing Translational Sciences (NCATS), 2009)
Several values for one entry are separate records, joined by “and”; a condition that tells them apart may be missing. Equal values may be shown once. Records with an inconclusive call do not appear. Activity calls are given as the source filed them. Calls come from the whole dose curve; as a rule, active = well fitted activation curve with a large enough effect; inconclusive = small, poorly fitted or top-dose-only effect, or effect the other way; inactive = flat fitted curve, though single readings scatter.

target: Pyruvate kinase PKM (Homo sapiens) (UniProt P14618); assay: Secondary assay for Activators of Human Pyruvate Kinase M2 isoform; conditions: purified hPK-M2, LDH-coupled NADH fluorescence kinetic; series mostly up to 57.5 µM
Sequence (P14618 whole entry, looked up, canonical isoform): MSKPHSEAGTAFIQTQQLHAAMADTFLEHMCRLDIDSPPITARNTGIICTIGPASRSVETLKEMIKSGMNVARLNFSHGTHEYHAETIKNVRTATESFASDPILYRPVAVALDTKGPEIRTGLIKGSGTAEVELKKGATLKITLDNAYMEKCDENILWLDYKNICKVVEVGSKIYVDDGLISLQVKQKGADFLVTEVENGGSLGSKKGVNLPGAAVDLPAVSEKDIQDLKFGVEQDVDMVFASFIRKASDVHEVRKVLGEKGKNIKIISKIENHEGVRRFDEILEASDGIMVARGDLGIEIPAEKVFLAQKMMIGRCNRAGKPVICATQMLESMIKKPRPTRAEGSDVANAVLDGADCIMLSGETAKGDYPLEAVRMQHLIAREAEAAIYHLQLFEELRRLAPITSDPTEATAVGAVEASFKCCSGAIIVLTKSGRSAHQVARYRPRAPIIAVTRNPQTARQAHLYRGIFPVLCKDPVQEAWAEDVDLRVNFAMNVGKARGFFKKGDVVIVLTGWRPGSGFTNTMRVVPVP
From the text: Confirmatory assay NIH Chemical Genomics Center [NCGC] Matthew G. Vander Heiden, M.D., Ph.D. [Harvard Medical School, 77 Avenue Louis Pasteur, Boston, MA 02115] NCGC Assay Overview: Human pyruvate kinase muscle 2 (hPK-M2)enzyme was supplied as a highly purified (>95% pure) preparation from Harvard Medical School and a secondary assay was used to evaluate compounds. This assay couples the formation of pyruvate from hPK-M2 using lactate dehydrogenase (LDH) and NADH. The depletion of NADH is followed in a fluorescent-based kinetic assay that follows the formation of pyruvate to lactate, as catalyzed LDH (described by Hannaert et al., 2002)1 Pyruvate kinase substrates, PEP and ADP, were present in the assay at 0.1 mM and 4 mM respectively. In this kinetic assay initial rates were determined by following the fluorescence of NADH depletion.
NCGC Assay Protocol Summary: Three uL of substrate mix (final concentration, 50 mM Tris-Cl pH 8.0, 200 mM KCl, 15 mM MgCl2, 0.1 mM PEP, 4.0 mM ADP, and 0.2 mM NADH) was dispensed into black-solid 1536 well plates. 23 nL of compounds were delivered by a pin tool and 1 uL of enzyme mix (final concentrations, 10 nM hPK-M2 and 1 uM of LDH) was added. Plates were immediately placed in ViewLux (Perkin Elmer) and NADH fluorescence was determined at 30 second exposure intervals for between 3 and 6 minutes. Data were normalized to the uninhibited and EC100 activation using known activators such as fructose-bis-phosphate.

Potency, active:
Cn1c2cc(Br)sc2c2cnn(Cc3ccc(F)cc3)c(=O)c21 794 nM
COc1cccc(S(=O)(=O)N2CCN(S(=O)(=O)c3ccc4c(c3)OCCO4)CC2)c1 562 nM
O=C1CN(S(=O)(=O)c2c(F)cccc2F)CCN1S(=O)(=O)c1ccc2c(c1)OCCO2 2510 nM
Cn1c2cc(Br)sc2c2cnn(Cc3ccc(F)cc3F)c(=O)c21 708 nM
COc1cc2c(s1)c1cnn(Cc3ccccc3F)c(=O)c1n2C 158 nM
Cc1cc2c(s1)c1cnn(Cc3cccc(F)c3)c(=O)c1n2C 1260 nM
CC(=O)Nc1ccc(S(=O)(=O)N2CCCN(S(=O)(=O)c3ccc4c(c3)OCCO4)CC2)cc1 2590 nM
Nc1ccc(S(=O)(=O)N2CCCN(S(=O)(=O)c3ccc4c(c3)OCCO4)CC2)cc1 366 nM
O=S(=O)(c1ccc2c(c1)OCCO2)N1CCN(S(=O)(=O)c2ccccn2)CC1 2820 nM
Cc1cc2c(s1)c1cnn(Cc3c(F)cccc3F)c(=O)c1n2C 141 nM
COC(=O)c1cc(F)c(S(=O)(=O)N2CCN(S(=O)(=O)c3ccc4c(c3)OCCO4)CC2)cc1F 355 nM
Cc1cc2c(s1)c1cnn(Cc3c(F)c(F)cc(F)c3F)c(=O)c1n2C 398 nM
COc1cc(F)c(S(=O)(=O)N2CCN(S(=O)(=O)c3cccs3)CC2)c(F)c1 51.7 nM
CC(=O)c1cc2c(s1)c1cnn(Cc3ccccc3F)c(=O)c1n2C 158 nM
Cc1cc2c(s1)c1cnn(Cc3ccc(F)c(F)c3F)c(=O)c1n2C 1260 nM
Nc1ccc(S(=O)(=O)N2CCN(S(=O)(=O)c3c(F)cccc3F)CC2)cc1 410 nM
COc1cc(F)c(S(=O)(=O)N2CCN(S(=O)(=O)c3ccc(NC(C)=O)cc3)CC2)c(F)c1 14600 nM
O=S(=O)(c1ccc2c(c1)OCCO2)N1CCN(S(=O)(=O)c2c(F)cccc2F)CC1 1 µM and 562 nM
Cc1cc2c(s1)c1cnn(Cc3ccc(F)cc3F)c(=O)c1n2C 178 nM
O=S(=O)(c1ccc2c(c1)OCCO2)N1CCCN(S(=O)(=O)c2c(F)cccc2F)CC1 891 nM
Cn1c2cc(CO)sc2c2cnn(Cc3ccccc3F)c(=O)c21 141 nM
O=S(=O)(c1cccc(O)c1)N1CCN(S(=O)(=O)c2c(F)cccc2F)CC1 183 nM
CC(C)c1cc2c(s1)c1cnn(Cc3ccccc3F)c(=O)c1n2C 1410 nM
COc1ccc(S(=O)(=O)N2CCN(S(=O)(=O)c3ccc(OC)cc3)CC2)cc1 398 nM and 282 nM
C=Cc1cc2c(s1)c1cnn(Cc3ccccc3F)c(=O)c1n2C 562 nM
Cc1cc2c(s1)c1cnn(Cc3cc(C(F)(F)F)cc(Cl)c3F)c(=O)c1n2C 562 nM
C=Cc1cc(F)c(S(=O)(=O)N2CCN(S(=O)(=O)c3ccc4c(c3)OCCO4)CC2)cc1F 2000 nM
CC(=O)Nc1cccc(S(=O)(=O)N2CCCN(S(=O)(=O)c3ccc4c(c3)OCCO4)CC2)c1 819 nM
Cc1ccc(Cn2ncc3c4sc(C)cc4n(C)c3c2=O)cc1 1260 nM
Cc1cc2[nH]c3c(=O)n(Cc4ccccc4F)ncc3c2s1 708 nM
COc1ccc(Cn2ncc3c4sc(C)cc4n(C)c3c2=O)cc1 199 nM
COc1ccc(Cn2ncc3c4sc(C)cc4n(C)c3c2=O)cc1F 1120 nM
CC1(C)CCc2cc(S(=O)(=O)N3CCN(S(=O)(=O)c4c(F)cccc4F)CC3)ccc2O1 5.01 µM and 631 nM
Cn1c2cc(C(=O)O)sc2c2cnn(Cc3ccccc3F)c(=O)c21 8910 nM
Nc1cccc(S(=O)(=O)N2CCN(S(=O)(=O)c3c(F)cccc3F)CC2)c1 206 nM
Cn1ccc2cc(S(=O)(=O)N3CCN(S(=O)(=O)c4c(F)cccc4F)CC3)ccc21 1410 nM
O=C(O)c1cc(F)c(S(=O)(=O)N2CCN(S(=O)(=O)c3ccc4c(c3)OCCO4)CC2)cc1F 31600 nM
C[C@H]1CN(S(=O)(=O)c2ccc3c(c2)OCCO3)CCN1S(=O)(=O)c1c(F)cccc1F 5010 nM
O=C1CN(S(=O)(=O)c2ccc3c(c2)OCCO3)CCN1S(=O)(=O)c1c(F)cccc1F 2820 nM
O=S(=O)(c1cccc(F)c1)N1CCN(S(=O)(=O)c2ccc3c(c2)OCCO3)CC1 1000 nM
